The list is not random: actives were taken first. Their share in the collection is about 2.9%.
GLP-1R inv ag: qHTS of GLP-1 Receptor Inverse Agonists (Inhibition Mode); actives 1.6% (n = 410,000); Potency, µM (highest dose often 38.3 µM), without a hit: at the highest dose activity change, negative = inhibition, usual class: inhibitors; Glucagon-like peptide 1 receptor (Homo sapiens), P43220; HEK293 GLP-1R CRE-luciferase, luminescence, 24 h; GLP-1R form is constitutively active; AID 624417, 2012; also: potency is read from the fitted curve at half-maximal effect; % is scaled to controls: 0 for no effect and ±100 for the full control effect; nearly all actives have a fitted effect of over 55% in size
Target sequence (P43220 whole entry, looked up): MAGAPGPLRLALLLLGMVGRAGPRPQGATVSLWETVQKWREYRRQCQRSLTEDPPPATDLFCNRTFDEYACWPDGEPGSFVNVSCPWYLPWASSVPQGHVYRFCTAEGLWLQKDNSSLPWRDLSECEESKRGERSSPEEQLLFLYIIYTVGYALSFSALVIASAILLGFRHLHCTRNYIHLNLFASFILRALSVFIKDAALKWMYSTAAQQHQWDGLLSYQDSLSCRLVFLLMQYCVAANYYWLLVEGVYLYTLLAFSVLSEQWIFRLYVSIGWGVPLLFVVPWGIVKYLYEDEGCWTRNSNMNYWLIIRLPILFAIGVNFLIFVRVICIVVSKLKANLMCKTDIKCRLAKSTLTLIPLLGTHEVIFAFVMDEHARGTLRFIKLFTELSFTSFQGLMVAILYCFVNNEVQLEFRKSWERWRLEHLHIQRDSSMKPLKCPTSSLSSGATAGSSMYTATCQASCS
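Constitutively active GLP-1R drives a cAMP-responsive luciferase in stably transfected HEK293 cells; test compounds are added after overnight (12 h) attachment and left 24 hr, and signal loss in luminescence marks inhibition.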
ClpP mod: qHTS Assay for Activators of ClpP; ATP-dependent Clp protease proteolytic subunit (Bacillus subtilis (strain 168)), P80244; actives 1.9% (n = 340,000); purified B. subtilis ClpP, FRET peptide cleavage, 20 min; Potency, µM (titrated, usually from 57.5 µM), for inactives: at the top dose activity change, negative = active; active = well fitted falling curve with a large enough effect; inconclusive = small, poorly fitted or top-dose-only effect; inactive = no such curve, though single readings can be large or run the other way; also: potency is read from the fitted curve at half-maximal effect; the source files actives as falling curves though it sought activators and does not explain the sign; nearly all actives have a fitted effect of over 65% in size
Target sequence (P80244 whole entry, looked up): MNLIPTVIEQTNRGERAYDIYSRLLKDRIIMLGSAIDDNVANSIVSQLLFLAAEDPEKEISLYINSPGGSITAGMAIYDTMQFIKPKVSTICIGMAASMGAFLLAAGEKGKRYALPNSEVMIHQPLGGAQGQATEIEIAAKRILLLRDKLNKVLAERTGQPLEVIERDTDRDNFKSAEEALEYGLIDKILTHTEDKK
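Buffer: 100 mM Tris/HCl pH8, 100 mM KCl, 0.05% low protease BSA, 2.5% glycerol, 0.01% Tween-20. ClpP 10 microg/mL final; 20 min RT; delta FRET normalized to ADEP and DMSO controls.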
GLP1R ag: qHTS of GLP-1 Receptor Agonists | Glucagon-like peptide 1 receptor (Homo sapiens), P43220 | Potency, µM (series often up to 45.6 µM), for inactives: top-dose activation, usual class: activators | actives 0.007% (n = 380,000) | HEK293 GLP-1R CRE-luciferase, luminescence, 4-6 h; cells express a hypersensitive GLP-1R form; also: potency is read from the fitted curve at half-maximal effect; % of control where 0% means no effect
HEK293 tox: qHTS of GLP-1 Receptor Inverse Agonists: Cytotox Screen. actives 0.13% (n = 410,000). HEK293 cAMP-luciferase reporter cells, luminescence, 24 h. Potency, µM (top dose mostly 38.3 µM), for the others: at the highest dose activity change, negative = inhibition, usual class: inhibitors;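 also: loss of luciferase light is scored as toxicity; potency is read from the fitted curve at half-maximal effect; % is scaled to controls: 0 for no effect and ±100 for the full control effect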
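Seeding density was 200 cells/uL; after overnight-length (12 h) culture, 23 nL compounds went on for 24 h at 37 °C. Readout used a luciferase detection reagent, luminescence taken after 12 min at room temperature.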
LDHA inh: qHTS assay for inhibitors of human lactate dehydrogenase | purified LDHA, NADH/diaphorase-resazurin fluorescence; stronger effect = lower value | activity change, % (values are at about 110 or 230 µM) | actives 0.15% (n = 480,000) | AID 1347041, 2019 | L-lactate dehydrogenase A chain (Homo sapiens), P00338; in the data active = activity change below about -30%; inconclusive = mostly about -25% to -30%;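 also: plate controls were DMSO wells for no effect and wells without enzyme for full effect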
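Remaining NADH was detected by diaphorase (0.133 mg/mL) converting 37 µM resazurin to fluorescent resorufin, read at 0 and 20 minutes. The preceding 5-minute room-temperature reaction used 2 nM LDHA, 0.2 mM sodium pyruvate and 0.06 mM NADH at pH 7.4.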
p53 reactivator: qHTS assay for re-activators of p53 using a Luc reporter. H1299 p53-A138V BP100-luciferase reporter, luminescence, 24 h. Potency, µM (highest dose often 92.2 µM), inactives show at the highest dose activity change, positive = activation, actives largely listed as activators. actives 0.063% (n = 320,000). AID 504706, 2011; also: potency is read from the fitted curve at half-maximal effect; % of control where 0% means no effect; nearly all actives have a fitted effect of over 45% in size
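H1299 (p53-null), stable ts p53-A138V + BP100-Luc; 1000 cells/well, Opti-MEM/10% FBS; cpd 4 pt, 1:5; 24 h, 37 deg C, 5% CO2; detection reagent 10 min RT; luminescence.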
Active calls of the source: *; i = inactive; ? = inconclusive; / = not tested or not shown. Unless noted, calls follow the shape of the dose curve; as a rule, active = well fitted curve in the direction sought with a large enough effect; inconclusive = small, poorly fitted or top-dose-only effect, or another doubt; inactive = no such curve, though single readings can be large; an effect the other way counts as inactive or inconclusive.

SMILES | GLP-1R inv ag | ClpP mod | GLP1R ag | HEK293 tox | LDHA inh | p53 reactivator
Cc1cc(S(=O)(=O)NCCc2ccccc2)ccc1-n1cnnn1 | -19% | / | 11% | -4% | 10 | 0%
CCCNc1nc(-c2ccccc2)c(C(=O)OCC)cc1C#N | ? | 28µM* | 21% | -14% | -5 | 16%
Cc1ccc(NC(=O)c2c(NC(=O)Cc3ccccc3)sc3c2CCC3)cc1 | 3% | -3% | / | 1% | -5 | /
CCN(CC)C(=O)CSc1nc(-c2cccs2)cc(-c2cccs2)c1C#N | ? | 25µM* | -2% | -5% | -4 | 27%
CCn1cc(C(=O)NCCN(CC(C)C)CC(C)C)c(=O)c2cc(S(=O)(=O)N3CCOCC3)ccc21 | 7.9µM* | / | 9% | -18% | -2 | 3%
CC(C)C(=O)n1nc(-c2cccnc2)nc1NCc1cccs1 | 6% | 2% | -9% | 10% | -12 | 4%
COc1cccc(-c2nc(SCC(=O)NC3CCCC3)c(-c3ccc(C)cc3)[nH]2)c1 | ? | ? | / | -20% | 7 | /
COc1cccc(C(=O)Nc2nc(-c3nnn(-c4cc(C)ccc4C)c3C)ns2)c1 | -12% | -2% | / | 4% | -2 | /
COc1ccccc1C1CC(c2ccccc2)=NN1C(=O)c1ccccc1 (centres undefined) | 8.9µM* | 0% | -4% | ? | 1 | 0%
Cc1cccc(NC(=O)CSCC(=O)Nc2cc(Cl)ccc2N2CCN(C)CC2)c1 | ? | 1% | 6% | -12% | -1 | ?
CC1CCN(c2ccccc2NC(=S)NC(=O)c2ccco2)CC1 | 10µM* | -2% | 3% | ? | -5 | /
Nc1nc(SCc2ccccc2)n[nH]1 | 5% | / | 13% | -10% | -10 | 4%
COc1ccc2oc(C(=O)OCC(=O)NC(=O)NC(C)C)c(C)c2c1 | 4% | 32µM* | 4% | -2% | 0 | 4%
O=C(CN1C(=O)NC(c2ccccc2)(c2ccccc2)C1=O)N1CCN(c2ccccc2F)CC1 | ? | 2% | -5% | -2% | -1 | -3%
O=c1ccc2ccc(OCc3nnc(-c4ccccc4Br)o3)cc2o1 | 0% | ? | ? | 4% | -3 | 13%
Cc1ccc(S(=O)(=O)N2CCN(C(=O)Cc3ccccc3)CC2)cc1 | 0% | 3% | 1% | 0% | 0 | -1%
CC(C)(C)c1ccc(OCC(=O)N/N=C/c2ccc(N3CCOCC3)cc2)cc1 | 1% | 35µM* | 1% | -4% | -3 | 0%
CC(C)Sc1nc2c(c(=O)[nH]c(=O)n2C)n1CCc1ccccc1 | 56% | 18µM* | 0% | 79% | -3 | -3%
CCc1nnc(N2C(=O)c3cccc4cccc(c34)C2=O)s1 | 16% | 16µM* | 31% | -1% | 2 | -11%
COC(=O)c1ccc(Nc2cc(C)nc3ncnn23)cc1 | 17% | -4% | -3% | -4% | -7 | -4%
c1ccc(-c2cc3c(N4CCOCC4)ncnc3s2)cc1 | -2% | 28µM* | 6% | 23% | 2 | -5%
Cc1ccc(C(=O)O/N=C(\N)c2ccccn2)cc1 | 2.5µM* | / | -6% | ? | -6 | -11%
CCOc1cc(/C=N/NC(=O)Cn2nc([N+](=O)[O-])cc2C)ccc1OCc1ccc(F)cc1 | -4% | 4% | 3% | 11% | -12 | 0%
CCCN1CCN(C(=S)Nc2ccc3nc(N4CCN(CC)CC4)cc(C)c3c2)CC1 | 4µM* | / | 10% | 3.2µM* | -10 | 9%
COc1cccc(N2CCN(c3ncnc4c3[nH]c3ccc(F)cc34)CC2C)c1 (centres undefined) | ? | -14% | -54% | 3.2µM* | -4 | -11%
SMILES | GLP-1R inv ag | ClpP mod | GLP1R ag | HEK293 tox | LDHA inh | p53 reactivator
CCCCN1CC(COCc2ccccc2)Oc2ccccc2S1(=O)=O (centres undefined) | 11µM* | -3% | 8% | 15% | -5 | 10%
O=C1CC(c2ccccc2)Sc2ccccc2N1Cc1ccccc1F (centres undefined) | 10µM* | 0% | -1% | -7% | -2 | /
S=C(Nc1ccccn1)Nc1ccccc1Cl | ? | 1% | 14% | 6.3µM* | -1 | 12%
Cc1ccc(C(=O)OCC(=O)OC2CC(C)CCC2C(C)C)s1 (centres undefined) | / | / | / | / | -3 | /
O=C(NCCN1C(=O)S/C(=C\c2ccccc2)C1=O)C1CCN(S(=O)(=O)c2cccs2)CC1 | -8% | -1% | 0% | 13% | -5 | 11%
COc1ccc(OC)c(/C=N/NC(=O)CC2C(=O)NN=C2C)c1 (centres undefined) | -7% | 28µM* | 13% | 14% | -4 | -21%
CCOC(=O)Cc1cc(-c2ccc(O)cc2)nc2ccc3ccccc3c12 | 0% | 32µM* | 11% | -9% | -8 | -9%
CSC1=C(C#N)C(c2ccc(C)s2)CC(=O)N1 (centres undefined) | 0% | 2% | -8% | -8% | 1 | -4%
COCc1cc(C)n(CC(=O)Nc2ccccc2C(=O)OC)c(=O)c1C#N | 1% | 18µM* | 0% | -10% | -1 | 19%
Cc1ccc(Cl)cc1N1CCN(CC(=O)Nc2ccc(CN3CCCCC3)cc2)CC1 | 11µM* | 0% | -12% | ? | -5 | -10%
CC(C)(C)NC(=O)C(c1ccc(C#N)cc1)n1c(=O)c(-c2cc3ccccc3[nH]2)nc2ccccc21 (centres undefined) | ? | -15% | / | i | -1 | /
Cn1c(O)c(N=NC(N)=S)c2ccccc21 | / | / | 18% | / | / | /
CCCCCOC(=O)C1=C(C)Nc2nnnn2C1c1ccccc1Cl (centres undefined) | 10µM* | -1% | 9% | -29% | 7 | 6%
CCN(CC)CCNC(=O)Cc1c(C)[nH]c2ccc(F)cc12 | / | / | / | / | -3 | /
CCC(/C=C1\Sc2ccc(OC)cc2N1CCO)=C\c1sc2ccc(OC)cc2[n+]1CCO | 10µM* | -2% | 3% | -18% | 11 | -4%
CSc1nc2c(c(=O)[nH]1)C(c1cccs1)C1=C(CCCC1=O)N2 (centres undefined) | -2% | 22µM* | 4% | 2% | 2 | 4%
COc1ccccc1NC(=O)C1CC(=O)N(Cc2ccccn2)c2nc3ccccc3n21 (centres undefined) | / | / | / | / | -2 | /
